Bioassay records (PubChem)
HT1080NT lethal: kills 2HG-producing HT-1080-NT fibrosarcoma cells | Potency, µM (series often up to 46.1 µM), most hits filed as cytotoxic | 1.6% of 360,000 active | HT-1080-NT fibrosarcoma viability, CellTiter-Glo ATP luminescence, 48 h | AID 686970;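 further: NT is the 2HG producing partner of a matched IDH1 knockdown line; nearly all actives have a fitted effect of over 55% in size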
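HT-1080-NT; 750 cells/well; 5% FBS RPMI; 48 h compound, 37 degrees C; CellTiter-Glo luminescence; curve fitting and curve-class assignment.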
HT1080 IDH1KD tx: HT-1080 IDH1 knockdown cell toxicity (counter line) | HT-1080 IDH1 knockdown viability, ATP luminescence, 48 h | Potency, µM (doses to about 46.1 µM), actives largely listed as cytotoxic | 2% of 360,000 active | AID 686971
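Using the IDH1-knockdown HT-1080 line run in the same batch and compound series as the NT line, viability after 48 h at 37 °C was determined by CellTiter-Glo luminescence and expressed as % activity.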
IL-1B inflam inh: blocks inflammasome-driven IL-1 beta release; AID 743279; THP-1 LPS/ATP IL-1B secretion, AlphaLISA, 16 h; active compounds read low; 4.7% of 360,000 active; activity change, % at 57.5 µM; in the data active means activity change below about -50%; inconclusive means mostly about -30% to -49%
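THP-1 cells pretreated 1 hr with compounds (up to 57.5 uM final), then stimulated with LPS (250 ng/mL final) plus ATP (1.25 mM final); secreted IL-1B measured by AlphaLISA after 16 hr, decreased signal indicating inhibition.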
TDP1 cell noCPT: qHTS for Inhibitors of human tyrosyl-DNA phosphodiesterase 1 (TDP1): qHTS in cells in absence of CPT; Potency, µM (highest dose often 46.2 µM), actives largely listed as inhibitors; 15% of 420,000 active; DT40 Tdp1-/- hTDP1 cells, no CPT, ATP luminescence, 48 h; further: nearly all actives have a fitted effect of over 55% in size
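Compound effects on proliferation are scored in DT40 Tdp1-/-;hTDP1 cells in the absence of CPT. ATP levels (CellTiter-Glo luminescence) are recorded after a ≥48 hr, 37 °C incubation.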
DT40 TDP1 CPT: DT40-hTDP1 cell growth loss with CPT; chicken DT40 Tdp1-/-;hTDP1 cells + 20 nM CPT, ATP luminescence, 48 h; Potency, µM (doses to about 46.2 µM), usual class: inhibitors; 12% of 420,000 active; further: nearly all actives have a fitted effect of over 55% in size
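Cell growth measured by CellTiter-Glo luminescence after a minimum 48 h, 37 C compound exposure with 20 nM CPT in Tdp1-knockout DT40 cells stably expressing hTDP1, seeded 400/well; qHTS titration format.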
Numbers stand for hits; - = inactive; ? = inconclusive; . = no result shown; [ ] = another dose, or the depositor's remark. Most compounds without a hit are left out; they make up all but 19% or so of the library. Unless noted, the call rests on the fitted dose curve; in most records, active means well fitted curve in the direction sought with a large enough effect; inconclusive means small, poorly fitted or top-dose-only effect, or another doubt; inactive means no such curve, though single readings can be large; an effect the other way counts as inactive or inconclusive.

SMILES	HT1080NT lethal	HT1080 IDH1KD tx	IL-1B inflam inh	TDP1 cell noCPT	DT40 TDP1 CPT
COc1ccccc1NS(=O)(=O)c1cccc(C(=O)N/N=C/c2c(C)nn(-c3ccccc3)c2N2CCCC2)c1	-	-	-	21µM	21µM
CC1CCCC(C)N1C(=O)c1cc(-c2ccc3c(c2)OCO3)on1 (stereo unspecified)	-	-	-	26µM	?
C=CCOc1c(Br)cc(CNn2nnnc2N)cc1OC	-	-	-	7.3µM	-
CN(C(=O)CSc1nnc(-c2ccc(Cl)cc2)n1CC1CCCO1)C1CCS(=O)(=O)C1 (stereo unspecified)	-	-	-	-	-
c1ccc(Cn2c(CNc3nc4ccccc4n3CCN3CCCCC3)nc3ccccc32)cc1	20.6µM	23.1µM	-50.5	?	?
CCN1CCCC1CNC(=O)c1ccc2c(c1)NC(=O)/C(=C\c1ccccc1Cl)S2 (stereo unspecified)	-	-	?	?	?
O=C(CCNS(=O)(=O)c1ccc2c(c1)CCN2C(=O)C1CC1)Nc1ccc(F)cc1F	.	.	.	13µM	8.2µM
CC(C)(C)c1ccc(C(=O)N2CCCN(c3ccc([N+](=O)[O-])cn3)CC2)cc1	-	-	-	18.4µM	?
Cc1nc2c3cc(F)ccc3n(Cc3ccccc3F)c2s1	21µM	18µM	-	?	7.3µM
Cc1c(C(=O)OCCOc2ccccc2)[nH]c2c1C(=O)CC(c1ccccc1)C2 (stereo unspecified)	.	.	.	0.15µM	0.23µM
CC1(C(=O)Nc2ccc3c(c2)OCCO3)CN(S(C)(=O)=O)CC(=O)N1CC(F)(F)F (stereo unspecified)	-	-	-	-	-
Cc1ccc(S(=O)(=O)N2CCOCC2)cc1C(=O)NCC1CCCCC1	-	-	-	-	-
Cn1c2nc(=O)n(-c3ccccc3)c(=O)c-2nc2c1CCCC2	-	-	-	?	20.6µM
CC(=O)c1cccc(NS(=O)(=O)c2ccc(N/C=C\C(=O)c3ccc(C)cc3)cc2)c1	?	?	-	3.7µM	?
CCOC(=O)C1=C[C@@H](C(C)(C)C)N(S(=O)(=O)c2ccc(C)cc2)[C@H]1c1ccc(F)cc1	-	?	-	23µM	18µM
CN(C1CCCCC1)S(=O)(=O)c1ccc2c(c1)c(=O)c(C(=O)NCCc1ccc(Cl)cc1)cn2C	.	.	.	21µM	?
COCc1c(C(=O)N2CCN(C3CCCC3)CC2)cnn1-c1nccc(-c2cccs2)n1	.	.	.	-	-[9.04 µM]
CCOc1ccc(Sc2cc(C(=O)NCc3ccc(C)cc3)c3ccccc3n2)cc1	.	.	.	-	-
c1ccc(-c2cc3nc(NCc4cccs4)ccn3n2)cc1	?	?	-	?	-
Cc1cc(C)nc(SCc2ccc(C(=O)N/N=C/c3ccc(C(=O)O)cc3)cc2)n1	-	-	-	-	-
COc1cccc(OC(=O)c2ccccc2)c1OC(=O)c1ccccc1	-	-	-	?	?
COc1ccccc1-c1cc(C(=O)Nc2cccnc2Cl)no1	?	-	-	-	-
CN(C)CCN(C)Cc1c2ccccc2c(CN(C)CCN(C)C)c2ccccc12	?	20.6µM	-83.8	18.4µM	18.4µM
CCN(CC)c1ccc(-c2nc(-c3ccccn3)no2)cc1[N+](=O)[O-]	.	.	.	16µM	-
O=C1OC(Nc2nc(-c3ccc(F)cc3)cs2)c2ccccc21 (stereo unspecified)	?	23µM	-92	23µM	15µM
SMILES	HT1080NT lethal	HT1080 IDH1KD tx	IL-1B inflam inh	TDP1 cell noCPT	DT40 TDP1 CPT
O=Nc1[nH]c(=O)c(/C=C(\O)c2ccccc2)nc1NO	?	?	-	16µM	?
CC(C)(C)c1ccc(C(=O)O/N=C(\N)Cc2cccs2)cc1	?	?	-	?	?
Cc1cc(NC(=O)C2CC2)n(-c2nc3ccccc3s2)n1	-	-	-	-	-
CCc1ccc2nc(SCC(=O)N(CC)CC)c(C#N)cc2c1	-	-	-	15µM	21µM
CC1CN(CCCCN2C(=O)c3ccccc3C2=O)CC(C)O1 (stereo unspecified)	-	-	-	-	-
Cc1ccc(NS(=O)(=O)c2cc(C(=O)NCCSc3ccc(C)cc3)ccc2C)cc1	?	?	-53	?	?
COC(=O)c1ccc(N2CCN(C(=O)C3CC3)CC2)c([N+](=O)[O-])c1	-	-	-	-	-
COC(=O)c1ccc(NC(=O)C(=O)NCCc2csc3nc(-c4ccccc4F)nn23)cc1	.	.	.	-	-
CN(c1ccccc1)c1nc(C#N)nc(N2CCOCC2)n1	.	.	.	10µM	13µM
O=C(NC1CC1)c1ccc(CSCc2ccccc2Cl)o1	?	?	-	?	?
CCN(CC)CC(=O)N1c2ccccc2Sc2ccc(Cl)cc21	-	-	-	-	-
CC1=NN(c2nc3ccccc3[nH]2)C(=O)C1Cc1ccccc1 (stereo unspecified)	2.1µM	?	-	1.3µM	1µM
COCCn1c(=O)[nH]c2cc(C(=O)N3CCN(c4ccccc4)CC3)ccc2c1=O	-	-	-	?	-
C=C(C)c1cccc(C(C)(C)NC(=O)N2CCCC(C)C2)c1 (stereo unspecified)	-	-	-	?	23µM
COC(=O)c1nn(-c2ccccc2)c(Sc2ccc(Cl)cc2)c1/C=N/O	?	-	-	?	-
COc1ccc(OCC(=O)NCc2nc(-c3ccccc3)no2)cc1	-	-	-	-	-
O=c1c2[nH]c3ccccc3c2ncn1CCC1=CCCCC1	-	-	-	-	-
CCOc1ccc(Br)cc1S(=O)(=O)NCCN1CCCC1	-	-	-	-	-
CCc1ccc(NCc2cc3cc4c(cc3n(CC(=O)Nc3ccc(OC)cc3)c2=O)OCO4)cc1	.	.	.	4.6µM	?
COCc1c(C(=O)NCCc2ccc(OC(F)F)cc2)oc2ccccc12	-	-	-	11.6µM	13µM
Cc1ccc2nc(NC(=O)C3CC3C)sc2c1 (stereo unspecified)	-	-	-	?	?
COc1cccc(OC)c1C(=O)Nc1nc2c(s1)CCc1ccccc1-2	.	.	.	-	-
CC(=NNC(=S)Nc1ccccc1)c1ccccn1	?	?	?	0.116µM	0.0259µM
O=C(Nc1ccc(F)cc1)C1CCCN(S(=O)(=O)c2ccc3[nH]c(=O)ccc3c2)C1 (stereo unspecified)	-	-	-	?	?
Cc1cc(C)c2c(=O)n3c(nc2c1)C(Cc1ccc(O)cc1)NC(=O)c1cccnc1-3 (stereo unspecified)	-	-	-	18.4µM	?
CC(=O)c1ccc(Nc2nc(C(N)Cc3ccc(C(F)(F)F)cc3)cs2)cc1 (stereo unspecified)	?	?	?	16µM	15µM
O=C1C(c2ccc(F)cc2)N(CCc2ccc(Cl)cc2)C(=O)CN1C1CCCCC1 (stereo unspecified)	.	.	.	21µM	16µM
